Data: PubChem BioAssay (NCI)
Where “and” joins values, the source holds several entries; their conditions need not be identical. Equal values may be shown once. This is part of a sample that, as a whole, favours compounds with a hit. Of some 83,000 tested, about 20% had one in any assay.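 Negative percent growth values reflect cell death: -40 means 40% of the cells present at the start died, and -100 means all died.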 Calls of active or inactive are those of the source. How the source made its calls: active means growth percent below 10; inactive means the rest.

Columns and labels:
Assay in all cases: NCI-60 one-dose screen, 48 h (100 = growth as untreated, 0 = no growth, -100 = all killed)
Conditions in all cases: 10 µM unless noted
NCI-H23 lung = tested on: NCI-H23 lung
NCI-H226 lung = tested on: NCI-H226 lung
NCI-H322M lung = tested on: NCI-H322M lung
HOP-62 NSCLC = tested on: HOP-62 NSCLC
NCI-H460 lung = tested on: NCI-H460 lung
HOP-92 NSCLC = tested on: HOP-92 NSCLC
NCI-H522 lung = tested on: NCI-H522 lung
A549/ATCC NSCLC = tested on: A549/ATCC NSCLC
786-0 renal = tested on: 786-0 renal
COLO 205 colon = tested on: COLO 205 colon

In the case of `NC(N)=N/N=C/c1ccc([N+](=O)[O-])o1`, the growth (NCI-H23 lung) is reported as 65.5% (inactive), the growth (NCI-H226 lung) is reported as 100% (inactive) and the growth (NCI-H322M lung) is reported as 87.2% (inactive). For the same compound, the growth (HOP-62 NSCLC) was 113% (inactive), the growth (NCI-H460 lung) was 80.2% (inactive) and the growth (HOP-92 NSCLC) was 106% (inactive). For the same compound, the growth (NCI-H522 lung) was 70.1% (inactive), the growth (A549/ATCC NSCLC) was 80.2% (inactive) and the growth (786-0 renal) was 98% (inactive). For the same compound, the growth (COLO 205 colon) was 3.2% (active).

With `C=CCOc1ccc(N=NC(C#N)C#N)cc1` the growth (NCI-H23 lung) was 75.7% (inactive), the growth (NCI-H226 lung) was 84.5% (inactive) and the growth (NCI-H322M lung) was 93% (inactive). The growth (HOP-62 NSCLC) was 52.3% (inactive), the growth (NCI-H460 lung) was 104% (inactive) and the growth (HOP-92 NSCLC) was -13.1% (active). The growth (NCI-H522 lung) was -12.9% (active), the growth (A549/ATCC NSCLC) was 86.3% (inactive) and the growth (786-0 renal) was 78.8% (inactive). The growth (COLO 205 colon) was 22.1% (inactive).

For `CC(=O)Nc1cccc2cc(O)ccc12`, the growth (NCI-H23 lung) was 99% (inactive) and 101% (inactive) and 103% (inactive), the growth (NCI-H226 lung) was 98.2% (inactive) and 98.1% (inactive) and 102% (inactive) and the growth (NCI-H322M lung) was 110% (inactive) and 116% (inactive). The growth (HOP-62 NSCLC) was 100% (inactive) and 93.1% (inactive) and 95.8% (inactive), the growth (NCI-H460 lung) was 114% (inactive) and 103% (inactive) and 105% (inactive) and the growth (HOP-92 NSCLC) was 64.6% (inactive) and 88.7% (inactive) and 73.6% (inactive). For the same compound, the growth (NCI-H522 lung) was 101% (inactive) and 109% (inactive) and 84.1% (inactive), the growth (A549/ATCC NSCLC) was 118% (inactive) and 111% (inactive) and 98.6% (inactive) and the growth (786-0 renal) was 109% (inactive) and 104% (inactive) and 98.9% (inactive). The growth (COLO 205 colon) was 106% (inactive) and 110% (inactive) and 104% (inactive).

In the case of `Nc1ncnc2c1ncn2C1OC(CO)C(O)C1O` (stereo not given), the growth (NCI-H23 lung) is reported as 111% (inactive) and 93.6% (inactive) and 103% (inactive), the growth (NCI-H226 lung) is reported as 105% (inactive) and 82.7% (inactive) and 103% (inactive) and the growth (NCI-H322M lung) is reported as 114% (inactive) and 60.9% (inactive) and 111% (inactive). For the same compound, the growth (HOP-62 NSCLC) was 120% (inactive) and 93.4% (inactive) and 95% (inactive), the growth (NCI-H460 lung) was 113% (inactive) and 43.4% (inactive) and 103% (inactive) and the growth (HOP-92 NSCLC) was 93.4% (inactive) and 100% (inactive) and 89.5% (inactive). For the same compound, the growth (NCI-H522 lung) was 106% (inactive) and -20.2% (active) and 110% (inactive), the growth (A549/ATCC NSCLC) was 106% (inactive) and 97.7% (inactive) and the growth (786-0 renal) was 104% (inactive) and 73.7% (inactive) and 100% (inactive). For the same compound, the growth (COLO 205 colon) was 121% (inactive) and 100% (inactive).

For `CN(C)CCOc1ccc2c(c1)C(=O)/C(=C\c1ncc([N+](=O)[O-])n1C)C2`, the growth (NCI-H23 lung) was -42.7% (active), the growth (NCI-H226 lung) was -38.5% (active) and the growth (NCI-H322M lung) was 6.13% (active). For the same compound, the growth (HOP-62 NSCLC) was -17.8% (active), the growth (NCI-H460 lung) was -57.5% (active) and the growth (HOP-92 NSCLC) was -54.3% (active). For the same compound, the growth (NCI-H522 lung) was -59.8% (active), the growth (A549/ATCC NSCLC) was -29.6% (active) and the growth (786-0 renal) was -26.4% (active). The growth (COLO 205 colon) was -91.9% (active).

With `O=C(O)C1C2CC3C(OC(=O)C31)C2Br` (stereo not given) the growth (NCI-H23 lung) was 103% (inactive) and 95.4% (inactive), the growth (NCI-H226 lung) was 88.3% (inactive) and 90.7% (inactive) and the growth (NCI-H322M lung) was 101% (inactive) and 106% (inactive). For the same compound, the growth (HOP-62 NSCLC) was 92.8% (inactive) and 99.4% (inactive), the growth (NCI-H460 lung) was 98.3% (inactive) and 100% (inactive) and the growth (HOP-92 NSCLC) was 91% (inactive) and 94.2% (inactive). The growth (NCI-H522 lung) was 72.9% (inactive) and 95.6% (inactive), the growth (A549/ATCC NSCLC) was 79.6% (inactive) and 101% (inactive) and the growth (786-0 renal) was 105% (inactive) and 99% (inactive). For the same compound, the growth (COLO 205 colon) was 97.1% (inactive) and 103% (inactive).

For `CCOc1ccc(-c2nc3ccc(-c4nc5ccc(N6CCN(C)CC6)cc5[nH]4)cc3[nH]2)cc1`, the growth (NCI-H23 lung) was -71.7% (active), the growth (NCI-H226 lung) was -85.5% (active) and the growth (NCI-H322M lung) was -84.7% (active). For the same compound, the growth (HOP-62 NSCLC) was -87.5% (active), the growth (NCI-H460 lung) was -90.7% (active) and the growth (HOP-92 NSCLC) was -56.3% (active). The growth (NCI-H522 lung) was -65.5% (active), the growth (A549/ATCC NSCLC) was -80.7% (active) and the growth (786-0 renal) was -90.6% (active). For the same compound, the growth (COLO 205 colon) was -96.5% (active).

`c1ccc2c(c1)Nc1cc3ccccc3cc1N2` was tested, and the growth (NCI-H23 lung) was 30.3% (inactive), the growth (NCI-H226 lung) was 80.5% (inactive) and the growth (NCI-H322M lung) was 48.5% (inactive). The growth (HOP-62 NSCLC) was 41.4% (inactive), the growth (NCI-H460 lung) was 51.7% (inactive) and the growth (HOP-92 NSCLC) was 85% (inactive). The growth (NCI-H522 lung) was -14.7% (active), the growth (A549/ATCC NSCLC) was 41.5% (inactive) and the growth (786-0 renal) was 66.6% (inactive). For the same compound, the growth (COLO 205 colon) was -43.7% (active).

For `N#CSCc1ccc(CSC#N)c(Cl)c1`, the growth (NCI-H23 lung) was 85.1% (inactive), the growth (NCI-H226 lung) was 93.1% (inactive) and the growth (NCI-H322M lung) was 106% (inactive). For the same compound, the growth (HOP-62 NSCLC) was 129% (inactive), the growth (NCI-H460 lung) was 75.5% (inactive) and the growth (HOP-92 NSCLC) was 4.78% (active). The growth (NCI-H522 lung) was 15.7% (inactive), the growth (A549/ATCC NSCLC) was 75.8% (inactive) and the growth (786-0 renal) was 73.2% (inactive). The growth (COLO 205 colon) was 45% (inactive).

With `Cc1cc(N)c2ccccc2[n+]1CCCCCCCCCC[n+]1c(C)cc(N)c2ccccc21` the growth (NCI-H23 lung) was 5.83% (active) and -29.4% (active), the growth (NCI-H226 lung) was 13.8% (inactive) and 31.5% (inactive) and the growth (NCI-H322M lung) was 11.2% (inactive) and 41.8% (inactive). For the same compound, the growth (HOP-62 NSCLC) was 16.3% (inactive) and 25.4% (inactive), the growth (NCI-H460 lung) was 1.44% (active) and -18.2% (active) and the growth (HOP-92 NSCLC) was -22.2% (active) and 7.42% (active). For the same compound, the growth (NCI-H522 lung) was -8.65% (active) and -8.09% (active), the growth (A549/ATCC NSCLC) was 29.9% (inactive) and -17% (active) and the growth (786-0 renal) was 18.7% (inactive) and 20.8% (inactive). The growth (COLO 205 colon) was -50.2% (active) and -45.7% (active).
